Results taken from PubChem BioAssay (NCI).
The panel holds about 83,000 compounds, 20% with a hit somewhere; the sample as a whole holds those more often.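 Growth was measured after 48 h exposure to one concentration of compound in 96-well plates. Values under 10 count as active.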 Unmarked numbers belong to inactive results. Calls of active or inactive are those of the source.

Key:
Experiment in all cases: NCI-60 one-dose screen, 48 h (100 = growth as untreated, 0 = no growth, -100 = all killed)
Details in all cases: 10 µM unless noted
SR leukemia = test system: SR leukemia
RPMI-8226 leukemia = test system: RPMI-8226 leukemia
OVCAR-8 ovarian = test system: OVCAR-8 ovarian
OVCAR-5 ovarian = test system: OVCAR-5 ovarian
OVCAR-4 ovarian = test system: OVCAR-4 ovarian
SK-OV-3 ovarian = test system: SK-OV-3 ovarian
IGROV1 ovarian = test system: IGROV1 ovarian
OVCAR-3 ovarian = test system: OVCAR-3 ovarian
HS 578T breast = test system: HS 578T breast
NCI/ADR-RES ovarian = test system: NCI/ADR-RES ovarian
T-47D breast = test system: T-47D breast
BT-549 breast = test system: BT-549 breast
MDA-MB-435 melanoma = test system: MDA-MB-435 melanoma
SW-620 colon = test system: SW-620 colon
MCF7 breast = test system: MCF7 breast
HCT-116 colon = test system: HCT-116 colon
HCC-2998 colon = test system: HCC-2998 colon
KM12 colon = test system: KM12 colon

SMILES	growth (SR leukemia)	growth (RPMI-8226 leukemia)	growth (OVCAR-8 ovarian)	growth (OVCAR-5 ovarian)	growth (OVCAR-4 ovarian)	growth (SK-OV-3 ovarian)	growth (IGROV1 ovarian)	growth (OVCAR-3 ovarian)	growth (HS 578T breast)	growth (NCI/ADR-RES ovarian)	growth (T-47D breast)	growth (BT-549 breast)	growth (MDA-MB-435 melanoma)	growth (SW-620 colon)	growth (MCF7 breast)	growth (HCT-116 colon)	growth (HCC-2998 colon)	growth (KM12 colon)
Nc1nc2ccccc2c2c1S(=O)(=O)c1ccc(Cl)cc1C2=O	3.3% (active)	-15.1% (active)	8.43% (active)	13.9%	7.52% (active)	58.6%	27.6%	-12.5% (active)	6.88% (active)	24.8%	-0.213% (active)	24.3%	20.5%	2.06% (active)	9.68% (active)	1.05% (active)	41.5%	18.4%
c1cc2c(ccc3[nH]c(-c4ccc5[nH]ncc5c4)c4c(c32)CCCC4)n1	-7.05% (active)	45.8%	64.4%	80.4%	80.7%	63.4%	67.6%	72.5%	75.7%	83.2%	38.9%	53.2%	68.9%	60.8%	23.3%	38%	93.6%	67.9%
CCCCCOC(=O)c1c(C)[nH]c(/C=C2\N=C(c3ccc[nH]3)C=C2OC)c1C	-30% (active)	-43.6% (active)	7.42% (active)	-47.1% (active)	-7.23% (active)	8.75% (active)	-14.1% (active)	-52.4% (active)	-23.5% (active)	5.69% (active)	-42.5% (active)	2.11% (active)	-16.9% (active)	-1.61% (active)	-61.2% (active)	-85.7% (active)	-20.1% (active)	-13.6% (active)
COc1ccc(/C=N\Nc2nc(SCCC(C)C)nc(-c3ccc(OC)cc3)c2C#N)cc1	4.53% (active)	54.4%	39.5%	63.3%	-57.2% (active)	56.9%	34.5%	12.8%	29.4%	74.8%	23.1%	93.1%	71.2%	49.6%	63.5%	21.1%	82.1%	83%
COc1ccc(-c2nn(-c3cccc(Cl)c3)cc2-c2cc(-c3ccc(Br)cc3)nc(N)n2)cc1	82%	84.1%	98.9%	97.2%	96%	102%	89.2%	107%	99.7%	99.8%	66.2%	114%	99.6%	100%	57.4%	91.5%	104%	93.4%
COc1ccc2c(c1OC)CO[C@@H]2[C@H]1c2c(cc3c(c2OC)OCO3)CCN1S(=O)(=O)c1cn(C)cn1	23.7%	16.5%	20.4%	35.1%	51.5%	22.2%	24.7%	-35.3% (active)	15.5%	3.64% (active)	33.4%	38.2%	-27.3% (active)	25.4%	16.9%	14.4%	11.7%	11.3%
COc1cc2c(cc1OCCCN1CCN(CCCOc3cc4c(cc3OC)C(=O)N3CC(F)(F)C[C@H]3C=N4)CC1)N=C[C@@H]1CC(F)(F)CN1C2=O	37.5%	5.91% (active)	62.2%	41.2%	83%	84.9%	60.9%	54.6%	-0.618% (active)	111%	34.5%	-7.9% (active)	69%	-0.878% (active)	25.5%	62%	60.5%	62.3%
O=C(/C=C(/C=C/c1ccc2[nH]ccc2c1)OB(F)F)/C=C/c1ccc2[nH]ccc2c1	2.78% (active)	-31.2% (active)	-29.9% (active)	15.4%	2.28% (active)	13.6%	5.09% (active)	-16.2% (active)	31.4%	14.3%	6.23% (active)	-28.2% (active)	-4.54% (active)	6.41% (active)	12.5%	-79% (active)	-88.3% (active)	-5.34% (active)
CCCCCCCCCCCCCCCCCCOc1ccccc1CC(=O)OCC[N+](C)(C)C	11.1%	40.9%	5.15% (active)	31.8%	20%	56.2%	-61.4% (active)	16.5%	17.1%	91.3%	28.8%	46.5%	31.5%	23.9%	34%	30.6%	27.9%	-27.4% (active)
Cc1ccc(C(=O)c2ccc(CC(=O)N/N=C/c3ccccc3O)n2C)cc1	56.2%	81.4%	79%	92%	60.2%	90.4%	80.9%	80.3%	104%	69.4%	75.6%	85.1%	83.2%	89.6%	81.5%	92.1%	92.1%	80.4%
CN(C)CCNC(=O)c1ccc(-c2nc3ccc4[nH]ncc4c3c3c2C2CCC3C2)cc1 (stereo unspecified)	1.91% (active)	-5.84% (active)	20.8%	96%	48.6%	1.15% (active)	16.4%	20.9%	9.56% (active)	77.7%	43.6%	2.26% (active)	42%	17.8%	9.64% (active)	9.52% (active)	38.5%	2.75% (active)
CC(=O)n1nc(C(=O)OC(C)(C)c2ccccc2)c2ccccc21	95.3%	102%	95.4%	80.7%	93%	88.2%	96.7%	101%	100%	89.5%	86.3%	99.6%	92.1%	103%	94%	94.8%	98.2%	94.7%
O=C(/C=C/c1cccs1)Nc1ncc(Cc2ccccc2F)s1	26.1%	23.7%	29.8%	34.5%	48%	27.5%	35.4%	-6.37% (active)	16%	11.6%	23.8%	52.3%	-64.4% (active)	24.5%	17.1%	28.6%	44.4%	16.7%
CCCC/C=C/[C@@H]1C[C@H]1CCO	100%	99.3%	100%	89.1%	107%	91.8%	100%	109%	101%	104%	95.9%	96.8%	102%	102%	87.5%	90.6%	102%	103%
CC/C(=C(/c1ccc(Cl)cc1)c1ccc(OCCN(C)C)cc1)c1ccc(Cl)cc1	-6.88% (active)	32.8%	75.1%	83.9%	78%	90%	72.5%	65%	75.1%	74.8%	58.4%	82.7%	73.1%	55.8%	20.5%	56.7%	46.9%	56.6%
Cc1nc2sc(C(=O)Nc3cccc4ccccc34)c(N)c2cc1C(O)c1ccccc1 (stereo unspecified)	-1.98% (active)	0.145% (active)	5.13% (active)	37.4%	60%	8.83% (active)	14.4%	-5.29% (active)	8.1% (active)	2.93% (active)	45.4%	40.2%	0.328% (active)	20.2%	12.4%	8.89% (active)	5.55% (active)	7.64% (active)
Clc1ccc2c(NC3CCC(N4CCOCC4)CC3)ccnc2c1 (stereo unspecified)	55.2%	58.2%	69.1%	105%	56.7%	81.5%	131%	92.7%	83.8%	77.2%	58%	67.4%	86.3%	85.4%	63.7%	47%	77.8%	96.4%
